An excerpt weighted towards active compounds, which were near 1.1% of everything screened.
gsp antag: antagonizes gsp, the McCune-Albright syndrome mutation. gsp-mutant cells, cAMP HTRF, 30 min. Potency, µM (top dose mostly 76.9 µM), for inactives: top-dose activity change, negative = inhibition, most hits filed as inhibitors. hit rate 0.4% among 340,000; calls by dose curve; cell line not stated here;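 also: intracellular cAMP measured with PDE inhibitor Ro 20-1724 present during compound exposure; potency is read from the fitted curve at half-maximal effect; % is scaled to controls: 0 for no effect and ±100 for the full control effect; nearly all actives have a fitted effect of over 65% in size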
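Cells in G418 medium, seeded 16-24 h, 37C; buffer exchange to DPBS + 1 mM CaCl2, 0.5 mM MgCl2, 0.05% BSA; cpds in DMSO + […] (300 uM stock), 30 min 37C; HTRF cAMP detection.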
gsp agonist: agonists of gsp mutant (McCune-Albright syndrome); gsp mutant cells, cAMP HTRF, 30 min; Potency, µM (series often up to 76.9 µM), for the others: at the top dose activation (cAMP increase), hits mostly activators; hit rate 0.13% among 340,000; active = well fitted activation curve with a large enough effect; inconclusive = small, poorly fitted or top-dose-only effect, or another doubt; inactive = no such curve, though single readings can be large or run the other way; cell line not stated here;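 also: phosphodiesterase inhibitor Ro 20-1724 added with compounds to block cAMP breakdown; potency is read from the fitted curve at half-maximal effect; nearly all actives have a fitted effect of over 60% in size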
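Cells in DMEM/10% FBS with G418 were pretreated with compounds in DMSO plus […] (300 uM stock) for 30 min at 37C. cAMP was measured by HTRF (cAMP-d2 plus anti-cAMP antibody-K) after 30 min at room temperature.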
RXFP1 ag: activates the human relaxin receptor RXFP1 | Q9HBX9 | Potency, µM (highest dose often 57.5 µM), for inactives: at the top dose activation, usual class: activators | HEK293T-RXFP1 cAMP TR-FRET, 30 min; response scale: percent of porcine relaxin response, buffer zero | AID 2676 | hit rate 0.3% among 370,000; active = well fitted activation curve with a large enough effect; inconclusive = small, poorly fitted or top-dose-only effect; also: potency is read from the fitted curve at half-maximal effect; % is scaled to controls: 0 for no effect and ±100 for the full control effect; nearly all actives have a fitted effect of over 60% in size
Target sequence (Q9HBX9 whole entry, looked up): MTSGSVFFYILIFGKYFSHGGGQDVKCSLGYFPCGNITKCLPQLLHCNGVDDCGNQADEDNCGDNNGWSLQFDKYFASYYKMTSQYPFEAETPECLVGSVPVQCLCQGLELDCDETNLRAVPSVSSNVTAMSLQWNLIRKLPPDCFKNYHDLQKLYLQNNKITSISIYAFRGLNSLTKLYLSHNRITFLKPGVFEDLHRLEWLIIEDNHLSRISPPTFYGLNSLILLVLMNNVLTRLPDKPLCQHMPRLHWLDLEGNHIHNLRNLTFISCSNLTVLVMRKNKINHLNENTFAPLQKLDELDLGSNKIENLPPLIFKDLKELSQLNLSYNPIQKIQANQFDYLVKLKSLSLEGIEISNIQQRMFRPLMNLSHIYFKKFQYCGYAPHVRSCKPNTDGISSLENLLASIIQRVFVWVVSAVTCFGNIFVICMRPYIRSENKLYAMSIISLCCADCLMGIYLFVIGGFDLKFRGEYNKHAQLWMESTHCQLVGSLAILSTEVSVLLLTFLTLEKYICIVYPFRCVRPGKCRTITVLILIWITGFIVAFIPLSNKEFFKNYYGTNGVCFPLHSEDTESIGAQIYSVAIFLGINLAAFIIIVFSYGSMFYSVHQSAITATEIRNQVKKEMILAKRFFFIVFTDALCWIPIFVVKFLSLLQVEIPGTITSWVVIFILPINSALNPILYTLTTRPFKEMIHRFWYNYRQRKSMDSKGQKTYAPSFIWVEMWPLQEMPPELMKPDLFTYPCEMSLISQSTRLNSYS
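HEK293 cells stably expressing RXFP1, treated 30 min at 37C with compounds plus PDE4 inhibitor Ro 20174; cAMP measured by HTRF TR-FRET. Normalized to buffer and 29 nM porcine relaxin; EC50 by Hill fit.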
TRPV1 agonist: agonists of human vanilloid receptor 1 (TRPV1). AID 540275. TRPV1-expressing cells, Fluo-8 calcium influx, agonist mode. hit rate 0.19% among 320,000. activation, % at 8.33 µM. Q8NER1; in the data active = activation above about 80%; inconclusive = between about 30% and that limit; also: 0% is about no effect
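TRPV1-expressing cells were cultured overnight at 35.5C and loaded with Fluo-8 calcium dye for 40 to 90 min at room temperature. After a 10 s baseline, compound was added and calcium influx was read kinetically for 3 min (ex 480/em 520 nm).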
RXFP1 antag: antagonists of human relaxin receptor RXFP1. hit rate 0.59% among 350,000. HEK293-RXFP1, relaxin-stimulated cAMP HTRF, 30 min; active compounds read low. AID 1259400. activity change, negative = inhibition, % at 57.5 µM;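 active = activity change of -60% or lower, but not beyond a set lower limit; inconclusive = change between -60% and -40%, or beyond the set limit; inactive = change above -40%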; also: % is scaled to controls: 0 for no effect and ±100 for the full control effect
TRPV1 PAM: human TRPV1 potentiation; Q8NER1; TRPV1-expressing cells, Fluo-8 calcium influx, capsaicin EC20 potentiation; potentiation, % at 8.33 µM; hit rate 0.02% among 320,000; AID 540277; in the data active = potentiation above about 80%; inconclusive = between about 30% and that limit; also: 0% is about no effect
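Fluo-8 calcium influx in TRPV1-expressing cells, kinetic read (ex 480/em 520 nm). Compound added and read 3 min for agonist activity, followed by capsaicin at EC20 final and 2 min further read for enhancement.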
An asterisk follows results filed as active; [ ] = dose if it differs, or a comment.

`Cc1ccc(C(=O)NCCOC23CC4CC(CC(C4)C2)C3)cc1` gave gsp antag -3%, gsp agonist -19%, RXFP1 ag 0%, TRPV1 agonist inconclusive, RXFP1 antag -28 and TRPV1 PAM -18.
For Oc1c(Br)cc(Br)cc1/C=N/NC(=S)N[C@H]1CC2C=CC1C2 (stereo not given in full) the results were gsp antag -19%, gsp agonist 9%[15.4 µM], RXFP1 ag 0%, TRPV1 agonist -5, RXFP1 antag -72* and TRPV1 PAM 25.
Screening CCOc1ncc(F)c(=O)[nH]1 returned RXFP1 antag 6.
Cc1ccc(CCNC(=O)C(C)n2nc(C)c3c(C)n(-c4ccc(C)cc4)nc3c2=O)cc1 (stereo not given) was read as RXFP1 ag -1% and RXFP1 antag -14.
`Cc1cc(C)c(C(=O)N2CCCC(Nc3ccc(C)c(C)c3)C2)o1` (stereo not given) gave gsp antag 3%, gsp agonist 7%, RXFP1 ag 0%, TRPV1 agonist 97*, RXFP1 antag -20 and TRPV1 PAM 5.
Screening Cc1ccc(C(=O)NNC(=O)COC(=O)COc2ccccc2C#N)cc1 returned gsp antag 11%, gsp agonist inconclusive, RXFP1 ag -1%, TRPV1 agonist 3, RXFP1 antag -7 and TRPV1 PAM 7.
CCO[C@@H]1OC(C(=O)NCc2ccccc2)=C[C@H](C2CCCCC2)[C@H]1CCCO was read as gsp antag 11µM*, gsp agonist -9%, RXFP1 ag -1%, TRPV1 agonist 29 and TRPV1 PAM -4.
`O=C(O)CC/C(=N\Nc1ccc([N+](=O)[O-])cc1)c1ccccc1` gave gsp antag 32µM*, gsp agonist 8%[15.4 µM], RXFP1 ag 0%, TRPV1 agonist 16, RXFP1 antag -10 and TRPV1 PAM 12.
Screening O=C(NCc1nnc2c(C(F)(F)F)cc(Cl)cn12)c1ccc(Br)o1 returned gsp antag 14%, gsp agonist 13µM*, RXFP1 ag inconclusive, TRPV1 agonist 0, RXFP1 antag 20 and TRPV1 PAM 5.
For CC(C)c1ccc(NC(=O)Cn2nnc(C(=O)NCc3ccc(Cl)cc3)c2N)cc1 the results were RXFP1 ag 0% and RXFP1 antag 5.
COc1ccc(-c2cc3nc(-c4ccccc4)cc(N4CCC(O)CC4)n3n2)cc1 was read as gsp antag inconclusive, gsp agonist 9%[15.4 µM], RXFP1 ag 15%, TRPV1 agonist 5, RXFP1 antag 2 and TRPV1 PAM -6.
CC(C)(C)c1ccc(C(=O)NCC(c2cccnc2)N2CCc3ccccc3C2)cc1 (stereo not given) was read as RXFP1 ag -2% and RXFP1 antag -77*.
C/C(=N/NC(=O)c1ccncc1)C(=O)O was read as RXFP1 antag 1.
Screening c1ccc(-c2csc(N3CCOCC3)n2)cc1 returned gsp antag -6%, gsp agonist 6%, RXFP1 ag -3%, TRPV1 agonist 11, RXFP1 antag -3 and TRPV1 PAM -2.
`Cc1cccc2c(=O)cc(C(F)(F)F)[nH]c12` gave gsp antag -21%, gsp agonist 12%, RXFP1 ag -1%, TRPV1 agonist 0, RXFP1 antag -9 and TRPV1 PAM 6.
For COc1cccc(-c2nnc(SC(C(=O)c3c[nH]c4ccccc34)c3ccccc3)n2C)c1 (stereo not given) the results were gsp antag inconclusive, gsp agonist -4%[15.4 µM], RXFP1 ag 0%, TRPV1 agonist 1, RXFP1 antag -77* and TRPV1 PAM 7.
`O=C(CN1C(=O)c2ccc(Br)cc2C1=O)NCC1CCCO1` (stereo not given) gave gsp antag 13%, gsp agonist 7.1µM*, RXFP1 ag inconclusive, TRPV1 agonist -11, RXFP1 antag 11 and TRPV1 PAM 6.
For Cc1ccc(C(=O)NCCSc2c(C)[nH]c3ccccc23)cc1[N+](=O)[O-] the results were gsp antag 35µM*, gsp agonist -39%, RXFP1 ag 2%, TRPV1 agonist -2, RXFP1 antag -30 and TRPV1 PAM 25.
Screening COc1cc(/C=N/NC(=O)Cc2nnc(N)s2)cc(OC)c1OC returned gsp antag 11%, gsp agonist -41%, RXFP1 ag 0%, TRPV1 agonist 2, RXFP1 antag 9 and TRPV1 PAM -4.
CC#CC(=O)NCC1(N(C)Cc2ccccc2)Cc2ccccc2C1 was read as gsp antag 3%, gsp agonist 9%, RXFP1 ag -1%, TRPV1 agonist 14, RXFP1 antag -5 and TRPV1 PAM -6.
Screening CCN1CCN(c2nc3c(C)cccn3c(=O)c2/C=C(\C#N)C(=O)NCCOC)CC1 returned gsp antag 14%, gsp agonist inconclusive, RXFP1 ag 25µM*, TRPV1 agonist 16, RXFP1 antag 6 and TRPV1 PAM 26.
O=C(c1ccc(N2CCN(C(=O)c3ccc(F)cc3F)CC2)cc1)c1cccc(F)c1 was read as gsp antag 35µM*, gsp agonist -1%, RXFP1 ag -1%, TRPV1 agonist 0, RXFP1 antag -3 and TRPV1 PAM -27.
`CC1(C)O[C@@H]2[C@H](O1)[C@@H](COS(=O)(=O)O)O[C@H]2n1cnc2c(N)ncnc21` gave RXFP1 ag 16µM*, TRPV1 agonist -3 and TRPV1 PAM -12.
CCc1ccc(NCc2cc3cc4c(cc3n(CC(=O)Nc3ccccc3C)c2=O)OCCO4)cc1 was read as RXFP1 ag 8%.
Screening O=C(c1cc(COc2ccc(F)cc2Cl)on1)N1CCCCCC1 returned gsp antag 1%, gsp agonist 15%, RXFP1 ag 4%, TRPV1 agonist 25, RXFP1 antag -2 and TRPV1 PAM -13.

Compound activity deposited in PubChem BioAssay by National Center for Advancing Translational Sciences (NCATS).
